The text below walks through data of PubChem BioAssay (NCATS).

Test [1] deals with Lysosomal acid glucosylceramidase (Homo sapiens) (UniProt P04062). Nature of the test: Glucocerebrosidase-p2 (AID 348; in the data active = potency below about 10 µM; note: potency is the fitted concentration of half-maximal effect). Conditions: purified GBA, blue fluorogenic substrate, 40 min. The procedure, abridged:
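Normal human glucocerebrosidase (0.2 nM) with blue fluorogenic substrate (80 uM final) in citrate/phosphate pH 5.9 with 10mM sodium taurocholate, 0.01% tween-20; 40 min RT, NaOH/glycine stop; fluorescence Ex 365/Em 440; AC50 from a titration from 0.6 nM upwards.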

Test [2] has as its target Cytochrome P450 1A2 (Homo sapiens) (UniProt P05177). Nature of the test: p450-cyp1a2 (AID 410; calls by dose curve; note: potency is the fitted concentration of half-maximal effect). Conditions: recombinant CYP1A2, luciferin-ME demethylation, luminescence; series mostly up to 57 µM. The procedure, abridged: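 O-Demethylation of luciferin 6' methyl ether by human CYP1A2 is monitored as luciferase luminescence. Substrate sits at Km (100uM); enzyme is 20nM. Values are scaled to 57 uM furafylline as maximal inhibition.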

A short description of test [3]: NFAT Signaling Pathway (AID 444; active = well fitted curve in either direction with a large enough effect, not every such curve was filed as active;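 note: carbachol stimulus at about its EC50 of 1 µM final; % is set by controls: 0 for no effect and ±100 for the full control effect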). To be noted: Jurkat NFAT-bla M1, carbachol, beta-lactamase ratio, 5 h; at 7.69 µM (top of the series) unless noted. In a few lines:
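Jurkat cells with NFAT-driven β-lactamase reporter and co-expressed M1 receptor, stimulated with carbachol (final 1 uM, ~EC50), compound titration, 5 h at 37 °C. CCF4 loaded 1 h at RT; 460/530 nm ratio gave %activity and AC50.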

A short description of test [4]: Stat Signaling Pathway (AID 446; active = well fitted curve in either direction with a large enough effect, not every such curve was filed as active;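 note: ME-180 cervical cancer cells given 40 pM IL-6 alongside compound; SIE-controlled beta-lactamase reporter measured as 460/530 nm FRET emission ratio; % is set by controls: 0 for no effect and ±100 for the full control effect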). To be noted: ME-180 SIE beta-lactamase reporter, IL-6 stimulated, 5 h; at 7.69 µM (top of the series) unless noted. In a few lines: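 FRET read-out (405 nm excitation, 460/530 nm emission) of a beta-lactamase reporter under a STAT-inducible element in ME-180 cervical carcinoma cells. Cells with compound receive 40 pM IL-6 for 5 h. Values are normalised to AC90 stimulation and AC90 JAK-inhibitor controls.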

The target in test [5] is Glucocorticoid receptor (Homo sapiens) (UniProt P04150). Nature of the test: GR-GFP Redistribution (AID 450;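 active = compounds whose dose series gives a full or clear partial fitted curve of increased nuclear translocation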; note: potency is the fitted concentration of half-maximal effect). To be noted: U2OS GR-GFP nuclear translocation, laser cytometry, 2 h.
Test [6] shares this target. The test can be described thus: GR-EFC Redistribution (AID 451; calls by dose curve; note: potency is the fitted concentration of half-maximal effect). Conditions: CHO-K1 GR-EFC translocation, beta-gal luminescence, 2 h. In a few lines:
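CHO-K1 cells expressing nuclear EA and GR-ED fragments of b-gal; compounds titrated up to 46 uM final, 2 h at 37 C. GR nuclear translocation read as complemented b-gal luminescence after 1 h RT detection.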

For test [7], the target named is Mitogen-activated protein kinase 10 (Mus musculus) (UniProt Q61831). The test can be described thus: JNK3 AlphaScreen Assay (AID 530; active = well fitted curve in either direction with a large enough effect, not every such curve was filed as active;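 note: kinase came from lysate of stimulated human HepG2 cells; signal reports phosphorylation of biotinylated GST-cJun 1-79 at Ser73 with 10 µM ATP; % is set by controls: 0 for no effect and ±100 for the full control effect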). Conditions: JNK3 lysate, c-Jun phosphorylation; series mostly up to 57.1 µM. The procedure, abridged: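 Activity was read by AlphaScreen after JNK3-containing HepG2 lysate (cytokine pre-activated) phosphorylated biotinylated GST-cJun with 10 uM ATP at room temperature. Phospho-Ser73 cJun antibody with Protein-A acceptor beads provided detection.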

Test [8] deals with 3',5'-cyclic-AMP phosphodiesterase 4B (Homo sapiens) (UniProt Q07343). The test can be described thus: qHTS Assay for Inhibitors of PDE-IV (AID 607; active = well fitted activation curve with a large enough effect in the main read-out, with a control signal flat, not every such curve was filed as active; note: % of control where 0% means no effect). To be noted: HEK293 ACTOne CNG channel cells, membrane potential fluorescence; series mostly up to 22.9 µM. The procedure, abridged:
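Cell-based read-out of cAMP via a modified cyclic nucleotide-gated channel and membrane potential dye (535/590 nm) in HEK293 cells expressing PDE4 endogenously. Compounds tested up to 22.9 uM final; 100 uM RO 20-1724 reference.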
(In general: Quantitative high-throughput screening tests each substance at several concentrations.)

Test [9] has as its target Cytochrome P450 3A4 (Homo sapiens) (UniProt P08684). The test can be described thus: qHTS Assay for Inhibitors and Substrates of Cytochrome P450 3A4 (AID 884). Note: potency is the fitted concentration of half-maximal effect; nearly all actives have a fitted effect of over 50% in size. Conditions: recombinant CYP3A4, Luciferin-PPXE luminescence; series mostly up to 57.1 µM. The procedure, abridged: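 Luminescent readout of luciferin produced by CYP3A4 (20 nM) dealkylation of Luciferin-PPXE, 25 uM (its KM). NADPH-driven reaction ran 60 min at RT after 10 min compound preincubation; data scaled to 57 uM ketoconazole as 100% inhibition.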

Test [10] shares this target. The test can be described thus: qHTS Assay for Activators of Cytochrome P450 3A4 (AID 885). Note: nearly all actives have a fitted effect of over 65% in size. Conditions: recombinant CYP3A4, Luciferin-PPXE luminescence, 60 min; series mostly up to 57.1 µM. In a few lines:
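Luminescent readout of luciferin formed from 25 uM Luciferin-PPXE (KM level) by 20 nM CYP3A4 in 200 mM KPO4, with 60 min NADPH-driven reaction at room temperature after 10 min compound exposure. Ketoconazole (57 uM) defined 100% inhibition.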

Test [11] has as its target Dual specificity protein kinase CLK4 (Homo sapiens) (UniProt Q9HAZ1). The test can be described thus: qHTS Assay for Inhibitors of CDC-like Kinase 4 (Kinase-Glo Assay) (AID 1770). Note: % is set by controls: 0 for no effect and ±100 for the full control effect; nearly all actives have a fitted effect of over 65% in size. To be noted: recombinant Clk4, Kinase-Glo ATP depletion luminescence; series mostly up to 66.7 µM. The procedure, abridged:
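Recombinant human Clk4 (25 nM) phosphorylated RS repeat peptide (100 uM) with 1 uM ATP in Tris pH 7.5/MgCl2/EGTA/DTT/Triton buffer for 4.5 h at room temperature. Residual ATP was quantified by Kinase-Glo luciferase luminescence.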

For test [12] the target is unchanged. The test can be described thus: qHTS Assay for Inhibitors of CDC-like Kinase 4 (ADP-Glo Assay) (AID 1771). Note: % is set by controls: 0 for no effect and ±100 for the full control effect; nearly all actives have a fitted effect of over 70% in size. To be noted: recombinant CLK4, ADP-Glo luminescence; series mostly up to 80 µM. The procedure, abridged:
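Compounds are pin-transferred onto substrate mix (100 uM RS peptide, 1 uM ATP), then 25 nM Clk4 is added. After 1 hr at room temperature, ADP-Glo reagent runs 45 min, detection reagent 30 min, then luminescence is read.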

For test [13] the target is unchanged. The test can be described thus: qHTS Assay for Inhibitors of CDC-like Kinase 4 (ADP-FP Assay) (AID 1795). Note: % is set by controls: 0 for no effect and ±100 for the full control effect; nearly all actives have a fitted effect of over 60% in size. Conditions: Transcreener ADP fluorescence polarization; series mostly up to 50 µM. The procedure, abridged: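 Recombinant human Clk4 (6.25 nM) phosphorylated RS repeat peptide (100 uM) with 1 uM ATP in Tris pH 7.5/MgCl2/EGTA/DTT/Triton buffer for one hour. ADP was quantified by Transcreener competitive fluorescence polarization against an ADP calibration curve.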

Test [14] deals with Ubiquitin carboxyl-terminal hydrolase 1 (Homo sapiens) (UniProt O94782). Nature of the test: Inhibitors of USP1/UAF1: Pilot qHTS (AID 504865).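 Note: rhodamine fluorescence freed from ubiquitin-rhodamine substrate followed over time; top concentration of the series differs between compounds; % is set by controls: 0 for no effect and ±100 for the full control effect; nearly all actives have a fitted effect of over 35% in size.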 To be noted: purified USP1/UAF1, Ub-rhodamine cleavage fluorescence; series mostly up to 54.9 µM. The procedure, abridged:
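USP1/UAF1 complex (1nM) preincubated with compound 15 min at room temperature, then Ub-Rho substrate (150nM final) added. Fluorescence read kinetically at 480/540 nm, 6 reads every 60 seconds. Buffer: 50mM HEPES pH 7.8, 0.5mM EDTA, 0.1 mg/ml BSA, 1mM TCEP, 0.01% Tween-20.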

A short description of test [15]: Primary qHTS for small molecule stabilizers of the endoplasmic reticulum resident proteome: Secreted ER Calcium Modulated Protein (SERCaMP) assay (AID 1508630). Note: % is set by controls: 0 for no effect and ±100 for the full control effect. To be noted: SH-SY5Y GLuc-SERCaMP (Gaussia luciferase released on ER calcium loss) secretion, thapsigargin, luminescence; series mostly up to 38.4 µM. The procedure, abridged: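 The SH-SY5Y reporter protocol was run at 3 concentrations up to 38.3 uM (primary) or 11 concentrations (follow-up): 16 h compound, 100 nM thapsigargin for 4 h, then extracellular luciferase luminescence.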

Test [16] in a line: AP1 Signaling Pathway (AID 357; active = well fitted curve in either direction with a large enough effect, not every such curve was filed as active). Conditions: ME-180 AP-1-bla reporter, EGF-induced, beta-lactamase ratio, 5 h; at 7.69 µM (top of the series) unless noted. In a few lines:
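Modulation of EGF-driven AP-1 transcription was assessed with a beta-lactamase reporter in ME-180 cells. Compound and EC50 EGF were co-incubated 5 hours at 37 °C before 2.5-hour CCF4 loading at room temperature and dual-emission reading.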

Test [17] is described as follows: qHTS Assay for Identification of Small Molecule Agonists for Hypoxia Response Element Signaling Pathway (AID 914; active = well fitted activation curve with a large enough effect in the signal ratio, with a control signal flat, not every such curve was filed as active; the % refers to the signal ratio; note: potency is the fitted concentration of half-maximal effect). Conditions: ME-180 (cervical carcinoma) HRE-bla reporter, beta-lactamase ratio, CoCl2, 17 h; activation: stronger effect = higher value. The procedure, abridged: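 In Opti-MEM containing 0.5% dialyzed FBS and 10 mM HEPES, ME-180 HRE-bla cells received a compound titration and EC50 CoCl2. They were incubated 17 hours, then CCF4-loaded 2.5 hours at room temperature before ratio reading.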

Structures are written as SMILES. Unmarked numbers belong to inactive results. Inconclusive results are not listed. Calls of active or inactive are those of the source. Unless noted, calls come from the whole dose curve; as a rule, active = well fitted curve in the direction sought with a large enough effect; inconclusive = small, poorly fitted or top-dose-only effect, or another doubt; inactive = no such curve, though single readings can be large; an effect the other way counts as inactive or inconclusive. Bounds are passed on as bounds.

Dual specificity protein kinase CLK4 (Homo sapiens), sequence (Q9HAZ1 whole entry, looked up): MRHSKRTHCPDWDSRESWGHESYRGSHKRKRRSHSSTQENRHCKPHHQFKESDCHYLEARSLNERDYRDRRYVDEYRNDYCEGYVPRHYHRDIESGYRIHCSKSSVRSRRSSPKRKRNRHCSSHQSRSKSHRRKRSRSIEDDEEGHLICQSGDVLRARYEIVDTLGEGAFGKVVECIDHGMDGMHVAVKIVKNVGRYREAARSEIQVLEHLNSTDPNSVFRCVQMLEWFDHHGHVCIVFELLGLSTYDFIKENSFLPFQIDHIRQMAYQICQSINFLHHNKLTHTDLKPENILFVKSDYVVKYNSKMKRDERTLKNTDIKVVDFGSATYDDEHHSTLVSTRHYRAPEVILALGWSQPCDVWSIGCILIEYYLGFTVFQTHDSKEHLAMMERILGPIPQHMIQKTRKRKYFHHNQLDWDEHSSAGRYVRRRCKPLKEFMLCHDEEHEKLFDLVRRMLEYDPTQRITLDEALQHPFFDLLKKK
Glucocorticoid receptor (Homo sapiens), sequence (P04150 whole entry, looked up): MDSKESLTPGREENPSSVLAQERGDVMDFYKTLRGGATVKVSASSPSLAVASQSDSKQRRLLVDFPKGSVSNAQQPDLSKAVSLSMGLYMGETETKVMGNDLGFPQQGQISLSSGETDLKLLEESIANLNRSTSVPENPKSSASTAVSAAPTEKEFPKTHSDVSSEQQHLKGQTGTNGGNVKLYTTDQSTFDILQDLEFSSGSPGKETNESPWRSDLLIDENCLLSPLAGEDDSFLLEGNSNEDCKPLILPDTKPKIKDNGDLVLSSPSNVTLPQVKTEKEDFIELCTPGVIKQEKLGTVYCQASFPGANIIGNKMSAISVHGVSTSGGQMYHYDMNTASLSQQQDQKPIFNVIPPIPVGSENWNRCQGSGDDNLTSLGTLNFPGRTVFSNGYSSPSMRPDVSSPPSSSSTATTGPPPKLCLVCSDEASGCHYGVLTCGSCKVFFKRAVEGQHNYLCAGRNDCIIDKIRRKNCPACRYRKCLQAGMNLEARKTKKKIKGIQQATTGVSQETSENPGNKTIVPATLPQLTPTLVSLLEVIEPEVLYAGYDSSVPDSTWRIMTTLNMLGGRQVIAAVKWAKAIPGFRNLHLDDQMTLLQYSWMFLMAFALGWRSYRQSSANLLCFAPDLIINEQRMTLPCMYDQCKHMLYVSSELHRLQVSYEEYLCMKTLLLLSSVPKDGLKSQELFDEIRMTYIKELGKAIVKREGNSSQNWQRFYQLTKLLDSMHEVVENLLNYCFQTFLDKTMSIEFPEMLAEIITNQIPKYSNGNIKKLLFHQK
Cytochrome P450 3A4 (Homo sapiens), sequence (P08684 whole entry, looked up): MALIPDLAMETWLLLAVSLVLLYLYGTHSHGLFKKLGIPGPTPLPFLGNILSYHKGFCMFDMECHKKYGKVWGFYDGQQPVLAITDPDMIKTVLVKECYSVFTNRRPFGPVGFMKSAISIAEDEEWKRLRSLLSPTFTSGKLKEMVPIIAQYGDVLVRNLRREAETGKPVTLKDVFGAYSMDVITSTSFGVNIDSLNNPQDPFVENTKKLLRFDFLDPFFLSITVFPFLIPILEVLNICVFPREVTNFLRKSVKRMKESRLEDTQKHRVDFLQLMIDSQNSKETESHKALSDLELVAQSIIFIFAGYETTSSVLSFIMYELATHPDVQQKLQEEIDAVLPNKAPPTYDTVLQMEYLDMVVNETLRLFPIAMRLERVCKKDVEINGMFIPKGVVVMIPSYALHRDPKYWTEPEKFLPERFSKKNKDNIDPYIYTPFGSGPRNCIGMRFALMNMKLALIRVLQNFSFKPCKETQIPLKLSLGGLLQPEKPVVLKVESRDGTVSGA
Lysosomal acid glucosylceramidase (Homo sapiens), sequence (P04062 whole entry, looked up): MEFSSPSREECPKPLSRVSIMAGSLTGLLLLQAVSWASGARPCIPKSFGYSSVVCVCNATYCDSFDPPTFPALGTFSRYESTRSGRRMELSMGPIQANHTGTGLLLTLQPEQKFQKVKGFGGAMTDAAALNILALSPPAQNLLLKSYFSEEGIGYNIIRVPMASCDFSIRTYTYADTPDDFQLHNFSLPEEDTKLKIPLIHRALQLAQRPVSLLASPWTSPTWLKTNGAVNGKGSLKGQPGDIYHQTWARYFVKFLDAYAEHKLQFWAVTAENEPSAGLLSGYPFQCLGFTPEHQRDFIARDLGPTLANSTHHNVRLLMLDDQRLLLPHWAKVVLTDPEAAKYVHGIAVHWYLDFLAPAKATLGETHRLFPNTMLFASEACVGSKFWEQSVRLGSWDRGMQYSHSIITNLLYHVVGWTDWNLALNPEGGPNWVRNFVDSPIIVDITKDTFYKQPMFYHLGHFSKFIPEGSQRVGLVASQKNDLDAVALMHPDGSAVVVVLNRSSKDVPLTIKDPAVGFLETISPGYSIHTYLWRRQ
Ubiquitin carboxyl-terminal hydrolase 1 (Homo sapiens), sequence (O94782 whole entry, looked up): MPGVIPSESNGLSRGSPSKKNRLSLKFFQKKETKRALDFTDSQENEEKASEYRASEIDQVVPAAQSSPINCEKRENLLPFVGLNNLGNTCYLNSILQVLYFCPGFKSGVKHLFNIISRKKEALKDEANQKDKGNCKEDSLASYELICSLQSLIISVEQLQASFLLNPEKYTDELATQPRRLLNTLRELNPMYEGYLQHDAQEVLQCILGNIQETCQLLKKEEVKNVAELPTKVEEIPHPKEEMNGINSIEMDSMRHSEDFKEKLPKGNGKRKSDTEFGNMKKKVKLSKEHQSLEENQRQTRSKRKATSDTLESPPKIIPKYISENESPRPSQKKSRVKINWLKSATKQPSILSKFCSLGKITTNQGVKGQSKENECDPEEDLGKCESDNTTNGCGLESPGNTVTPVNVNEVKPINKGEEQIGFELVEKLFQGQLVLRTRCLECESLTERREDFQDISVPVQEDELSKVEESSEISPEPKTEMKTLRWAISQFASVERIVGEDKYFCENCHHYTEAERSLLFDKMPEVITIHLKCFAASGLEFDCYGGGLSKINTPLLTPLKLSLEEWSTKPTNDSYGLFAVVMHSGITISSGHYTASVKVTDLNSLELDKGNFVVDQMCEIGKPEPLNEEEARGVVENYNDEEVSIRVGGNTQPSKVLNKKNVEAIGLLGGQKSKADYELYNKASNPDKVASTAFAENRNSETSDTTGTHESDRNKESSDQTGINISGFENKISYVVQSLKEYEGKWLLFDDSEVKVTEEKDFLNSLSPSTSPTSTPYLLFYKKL
3',5'-cyclic-AMP phosphodiesterase 4B (Homo sapiens), sequence (Q07343 whole entry, looked up): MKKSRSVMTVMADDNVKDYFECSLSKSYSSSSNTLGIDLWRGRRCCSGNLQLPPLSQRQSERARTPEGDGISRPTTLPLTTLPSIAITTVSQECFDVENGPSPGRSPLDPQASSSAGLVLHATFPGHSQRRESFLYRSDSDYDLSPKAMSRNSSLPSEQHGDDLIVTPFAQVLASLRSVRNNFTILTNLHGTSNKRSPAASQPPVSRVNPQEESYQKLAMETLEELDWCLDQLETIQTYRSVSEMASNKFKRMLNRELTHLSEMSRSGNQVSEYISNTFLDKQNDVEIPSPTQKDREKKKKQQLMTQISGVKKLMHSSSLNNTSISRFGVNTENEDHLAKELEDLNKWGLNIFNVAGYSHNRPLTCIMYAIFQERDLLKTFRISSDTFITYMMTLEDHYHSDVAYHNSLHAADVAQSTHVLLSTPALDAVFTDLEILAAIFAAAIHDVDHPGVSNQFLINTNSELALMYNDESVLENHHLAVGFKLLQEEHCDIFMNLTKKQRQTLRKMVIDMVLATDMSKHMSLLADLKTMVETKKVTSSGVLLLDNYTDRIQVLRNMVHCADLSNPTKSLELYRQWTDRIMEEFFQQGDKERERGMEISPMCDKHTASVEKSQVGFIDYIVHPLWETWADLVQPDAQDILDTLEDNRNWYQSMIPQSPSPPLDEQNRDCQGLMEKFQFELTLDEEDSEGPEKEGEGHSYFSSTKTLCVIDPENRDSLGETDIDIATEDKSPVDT
Cytochrome P450 1A2 (Homo sapiens), sequence (P05177 whole entry, looked up): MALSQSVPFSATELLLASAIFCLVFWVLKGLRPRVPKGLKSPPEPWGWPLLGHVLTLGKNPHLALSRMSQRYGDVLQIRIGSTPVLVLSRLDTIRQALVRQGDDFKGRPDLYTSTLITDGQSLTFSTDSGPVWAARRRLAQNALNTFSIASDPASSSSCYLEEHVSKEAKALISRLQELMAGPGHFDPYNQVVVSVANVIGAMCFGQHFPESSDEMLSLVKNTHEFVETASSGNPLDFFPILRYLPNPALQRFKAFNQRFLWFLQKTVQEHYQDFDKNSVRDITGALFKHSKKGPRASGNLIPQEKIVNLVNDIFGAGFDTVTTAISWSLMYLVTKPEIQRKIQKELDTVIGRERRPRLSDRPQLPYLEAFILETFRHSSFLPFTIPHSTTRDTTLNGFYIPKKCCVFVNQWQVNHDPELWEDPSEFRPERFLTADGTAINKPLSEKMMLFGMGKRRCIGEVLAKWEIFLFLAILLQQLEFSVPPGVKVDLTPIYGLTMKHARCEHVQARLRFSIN

For `c1cncc(-c2cncnc2NCc2cccs2)c1`, the Potency in test [1] is > 11.4 µM; in test [2], 0.316 µM (active); in test [5] it was > 46 µM; in test [6], > 46 µM; in test [9], 2 µM (active). Moreover, the activity change, negative = inhibition in [3] was 23.6%. For the same compound, the activity, negative = inhibition in [4] was -4.79%. The Potency result in test [7], in [8], in test [10], in test [11], in [12] and in test [13] was “inactive” in each case. The Potency result in test [14] was “inactive”. The result in [15] was inactive.
Regarding `COc1ccc(-c2nc3cnc(N(C)C)nc3n(C3CC3)c2=O)cc1`, the Potency in [1] is > 11.4 µM; in test [5], > 9.22 µM; in [6], > 46 µM. The activity change, negative = inhibition in test [16] is -0.159%. Also, in test [4], the activity, negative = inhibition is 24.2%. Besides, the Potency entry in [7], in test [8], in [11], in [12], in test [13] and in test [14] was “inactive” each time. Also, the result in test [15] was inactive.
On to `COc1cccc(Nc2ncc3nc(-c4ccc(Cl)cc4)c(=O)n(C[C@H]4CCCO4)c3n2)c1`, for which the Potency was > 11.4 µM in test [1], > 9.22 µM in [5] and > 46 µM in test [6]. The results for the activity change, negative = inhibition in test [16] and in [3] were -20.5% and 2.35%, respectively. In addition, the activity, negative = inhibition in test [4] is 4.74%. For the same compound, the Potency result in test [7], in test [8], in test [10], in test [11], in test [12] and in test [13] was “inactive” in each case. Besides, the outcome in [15] was inactive.
Take `Cc1nc2cnc(Oc3ccccc3)nc2n(Cc2cccs2)c1=O`: the Potency was > 11.4 µM in [1], > 9.22 µM in [5] and > 46 µM in test [6]. Moreover, the figures for the activity change, negative = inhibition in test [16] and in test [3] were -17.8% and 20.1%, respectively. Also, the activity, negative = inhibition in [4] is -0.465%. The Potency result in test [7], in [8], in test [10], in [11], in test [12] and in test [13] was “inactive” in each case. Further, the outcome in test [15] was inactive.
`COc1ccc(-n2c(=O)c(-c3cc(F)cc(F)c3)nc3cncnc32)cc1`: the Potency in [1] was > 11.4 µM; in [2], 12.6 µM (active); in test [5] it was > 9.22 µM; in test [6] it was > 46 µM. Further, in test [3], the activity change, negative = inhibition is -16%. In addition, in [4], the activity, negative = inhibition was 6.92%. The Potency result in test [7], in test [8], in test [10], in test [11], in test [12] and in test [13] was “inactive” in each case. In [14], the Potency entry is “inactive”. In test [15], the outcome was inactive.
As for `COc1ccc(-c2nc3cnc(N(C)C)nc3n(CCC#N)c2=O)cc1`, the figures for the Potency in test [1] and in [6] were > 11.4 µM and > 46 µM, respectively. Besides, the results for the activity change, negative = inhibition in test [16] and in test [3] were -7.19% and -5.15%, respectively. Further, the Potency entry in [7], in test [8], in test [11], in test [12], in [13] and in [14] was “inactive” throughout. The outcome in test [15] was inactive.
As to `COc1ncc2nc(-c3cn(C)c4ccccc34)c(=O)n(CCc3ccccc3)c2n1`, the Potency was > 11.4 µM in test [1], > 9.22 µM in test [5], > 46 µM in test [6] and 1 µM (active) in test [17]. Moreover, the activity change, negative = inhibition in test [16] was 24.3%; in [3] it was -1.31%. The Potency result in [11], in [12], in test [13] and in test [14] was “inactive” in each case. In test [15], the result was inactive.
